Results: PubChem BioAssay (NCI)
This is part of a sample that, as a whole, favours compounds with a hit. Of some 79,000 tested, about 15% had one in any assay. Active and inactive are the calls of the source. Cut-off read from the data, not from the text of the source: active = growth inhibition above about 70%; inactive = the rest.

How the values were obtained:
[1] = NCI Yeast Anticancer Drug Screen. Data for the rad52 strain (AID 147);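 note: 0% = growth of vehicle-treated control cultures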; conditions: S. cerevisiae rad52 mutant growth inhibition, stronger effect = higher value
Procedure, shortened: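 Yeast strain carrying a DNA damage repair alteration was exposed to test compounds. Growth inhibition was measured relative to vehicle-treated controls.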

[2] = NCI Yeast Anticancer Drug Screen. Data for the wt1 strain (AID 149);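 note: 0% = growth of vehicle-treated wt1 cultures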; conditions: S. cerevisiae wt1 strain (SPY 50644) growth inhibition, stronger effect = higher value
Procedure, shortened: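 Vehicle-normalised growth inhibition; strain wt1; compound exposure.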

[3] = NCI Yeast Anticancer Drug Screen. Data for the rad50EPP+ strain (AID 151);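 note: 0% = growth of vehicle-treated control cultures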; conditions: S. cerevisiae rad50 mutant strain, stronger effect = higher value
Procedure, shortened: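 Yeast strain carrying rad50 alteration (rad50EPP+) exposed to compounds; growth inhibition measured relative to vehicle-treated controls.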

[4] = NCI Yeast Anticancer Drug Screen. Data for the rad50 strain (AID 155);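 note: 0% = growth of vehicle-only cultures of the same strain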; conditions: S. cerevisiae rad50 strain growth inhibition, stronger effect = higher value
Procedure, shortened: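 A DNA repair-deficient yeast mutant serves as the test organism; compound-induced growth inhibition is calculated against vehicle-treated cells.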

[5] = NCI Yeast Anticancer Drug Screen. Data for the mec2-1 strain (AID 157); conditions: S. cerevisiae mec2-1 strain, stronger effect = higher value
Procedure, shortened: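 mec2-1 yeast strain, carrying an alteration in DNA damage repair or cell cycle control, was exposed to compounds; growth inhibition was measured relative to vehicle-treated controls.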

[6] = NCI Yeast Anticancer Drug Screen. Data for the rad14 strain (AID 159);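 note: 0% = growth of vehicle-treated control cultures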; conditions: S. cerevisiae rad14 strain growth inhibition, stronger effect = higher value
Procedure, shortened: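 Vehicle-treated cultures served as the baseline for growth inhibition of a DNA repair-mutant yeast strain exposed to each compound.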

[7] = NCI Yeast Anticancer Drug Screen. Data for the sgs1 mgt1 strain (AID 161);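 note: 0% = growth of cultures given vehicle only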; conditions: S. cerevisiae sgs1 mgt1 strain, stronger effect = higher value
Procedure, shortened: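 Growth of a repair-deficient yeast mutant was monitored after compound treatment and expressed as inhibition relative to vehicle-treated cultures.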

[8] = NCI Yeast Anticancer Drug Screen. Data for the CLN2oe strain (AID 163);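 note: 0% = growth of vehicle-only control cultures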; conditions: S. cerevisiae CLN2oe strain, stronger effect = higher value
Procedure, shortened: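 Yeast cells carrying a defined cell-cycle control alteration were exposed to test compounds. Growth inhibition was scored against vehicle-treated control cultures.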

[9] = NCI Yeast Anticancer Drug Screen. Data for the cln2 rad14 strain (AID 165);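 note: 0% = growth equal to vehicle treated cultures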; conditions: S. cerevisiae cln2 rad14 strain, stronger effect = higher value
Procedure, shortened: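 Yeast carrying cln2 and rad14 alterations (cell cycle control and DNA damage repair) were exposed to compounds. Growth inhibition was measured against vehicle-treated controls.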

[10] = NCI Yeast Anticancer Drug Screen. Data for the bub3 strain (AID 167); conditions: S. cerevisiae bub3 mutant strain, stronger effect = higher value
Procedure, shortened: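 Inhibition values come from growth of compound-treated mutant yeast normalised to vehicle-treated controls.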

[11] = NCI Yeast Anticancer Drug Screen. Data for the wt2 strain (AID 169);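 note: 0% = growth of vehicle-treated yeast cultures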; conditions: S. cerevisiae wt2 strain growth inhibition, stronger effect = higher value
Procedure, shortened: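 Yeast cells were exposed to test compounds, and growth inhibition was measured relative to vehicle-treated controls.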

[12] = NCI Yeast Anticancer Drug Screen. Data for the mlh1 strain (AID 171);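 note: 0% = growth of vehicle-treated control cultures of the same strain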; conditions: S. cerevisiae mlh1 strain growth inhibition, stronger effect = higher value
Procedure, shortened: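 Yeast carrying a defined genetic alteration in DNA damage repair or cell cycle control were exposed to test compounds. Growth inhibition was measured relative to vehicle-treated controls.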

[13] = NCI Yeast Anticancer Drug Screen. Data for the sgs1 strain (AID 173);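 note: 0% = growth of vehicle-only control cultures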; conditions: S. cerevisiae sgs1 mutant, stronger effect = higher value
Procedure, shortened: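 Yeast mutant strains carrying defined defects in DNA damage repair or cell cycle control were exposed to test compounds. Growth inhibition was scored against vehicle-treated controls.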

[14] = NCI Yeast Anticancer Drug Screen. Data for the mlh1 rad18 strain (AID 175); conditions: S. cerevisiae mlh1 rad18 strain growth inhibition, stronger effect = higher value
Procedure, shortened: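 Growth inhibition of the yeast strain was measured after compound exposure and expressed relative to vehicle-treated controls. The strain carries defined defects in DNA damage repair.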

[15] = NCI Yeast Anticancer Drug Screen. Data for the rad18 strain (AID 177); conditions: S. cerevisiae rad18 mutant growth inhibition, stronger effect = higher value
Procedure, shortened: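 Yeast carrying a defined DNA damage repair alteration were exposed to compounds. Growth inhibition was expressed relative to vehicle-treated controls.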

[16] = NCI Yeast Anticancer Drug Screen. Data for the mgt1 strain (AID 153); conditions: S. cerevisiae mgt1 mutant growth inhibition, stronger effect = higher value
Procedure, shortened: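 Yeast mgt1 strain (DNA repair/cell-cycle alteration panel) exposed to compounds; growth inhibition measured relative to vehicle-treated controls.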

[17] = at 5.0 µM (retest, dose inferred, filed as 0.5)
[18] = at 50.0 µM (retest, dose inferred, filed as 5.0)

Measured: growth inhibition

COc1cccc2c1C(=O)c1c(O)c3c(c(O)c1C2=O)C[C@@](O)(/C(C)=N\O)C[C@@H]3OC1CC(N)C(O)C(C)O1 (stereo partly specified)
inactive: [1]; at 1.2 µM 8% | [1]; at 3.7 µM 27% | [1]; at 11.0 µM 61% | [2]; at 1.2 µM 6% | [2]; at 3.7 µM 1% | [2]; at 11.0 µM 8% | [2]; at 33.0 µM 19% | [2]; at 100.0 µM 29% | [3]; at 1.2 µM 7% | [3]; at 3.7 µM 29% | [3]; at 11.0 µM 63% | [4]; at 1.2 µM 13% | [4]; at 3.7 µM 52% | [4]; [17] 22% | [5]; at 1.2 µM -2% | [5]; at 3.7 µM 3% | [5]; [17] 0% | [5]; at 11.0 µM 14% | [5]; at 33.0 µM 27% | [5]; [18] -14% | [5]; at 50.0 µM 5.75% | [5]; at 100.0 µM 38% | [6]; at 1.2 µM 1% | [6]; at 3.7 µM 3% | [6]; at 11.0 µM 8% | [6]; at 33.0 µM 29% | [6]; at 100.0 µM 63% | [7]; [17] -5% | [7]; [18] 26% | [7]; at 50.0 µM -9.9% | [8]; at 1.2 µM -1% | [8]; at 3.7 µM 2% | [8]; at 11.0 µM 8% | [8]; at 33.0 µM 13% | [8]; at 100.0 µM 44% | [9]; [17] 3% | [9]; [18] 18% | [9]; at 50.0 µM 26.2% | [10]; at 1.2 µM -2% | [10]; at 3.7 µM 0% | [10]; [17] 35% | [10]; at 11.0 µM 5% | [10]; at 33.0 µM 25% | [10]; [18] 18% | [10]; at 50.0 µM -23.6% | [10]; at 100.0 µM 47% | [11]; at 1.2 µM 0% | [11]; at 3.7 µM 1% | [11]; at 11.0 µM 12% | [11]; at 33.0 µM 25% | [11]; at 100.0 µM 37% | [12]; at 1.2 µM 1% | [12]; at 3.7 µM -1% | [12]; at 11.0 µM 11% | [12]; at 33.0 µM 26% | [12]; at 100.0 µM 49% | [13]; at 1.2 µM 0% | [13]; at 3.7 µM 5% | [13]; at 11.0 µM 15% | [13]; at 33.0 µM 29% | [13]; at 100.0 µM 48% | [14]; [17] 9% | [14]; [18] 46% | [14]; at 50.0 µM 13.8% | [15]; at 1.2 µM 3% | [15]; at 3.7 µM 10% | [15]; at 11.0 µM 20% | [15]; at 33.0 µM 43%
active: [1]; at 33.0 µM 84% | [1]; at 100.0 µM 90% | [3]; at 33.0 µM 82% | [3]; at 100.0 µM 89% | [4]; at 11.0 µM 79% | [4]; at 33.0 µM 89% | [4]; [18] 93% | [4]; at 50.0 µM 91.6% | [4]; at 100.0 µM 93% | [15]; at 100.0 µM 75%

Cc1c([N+](=O)[O-])oc2ccc3ccccc3c12
active: [1]; at 11.0 µM 86% | [1]; at 33.0 µM 94% | [1]; at 100.0 µM 92% | [3]; at 11.0 µM 79% | [3]; at 33.0 µM 91% | [3]; at 100.0 µM 88% | [4]; [17] 70% | [4]; at 33.0 µM 88% | [4]; [18] 90% | [4]; at 50.0 µM 87% | [4]; at 100.0 µM 92% | [5]; [18] 90% | [5]; at 50.0 µM 94.8% | [5]; at 100.0 µM 91% | [7]; [17] 76% | [7]; [18] 92% | [7]; at 50.0 µM 84.4% | [9]; [17] 81% | [9]; [18] 96% | [9]; at 50.0 µM 97% | [13]; at 11.0 µM 78% | [13]; at 33.0 µM 86% | [13]; at 100.0 µM 89% | [14]; [17] 82% | [14]; [18] 94% | [14]; at 50.0 µM 95.3%
inactive: [1]; at 1.2 µM 23% | [1]; at 3.7 µM 50% | [2]; at 1.2 µM 2% | [2]; at 3.7 µM 2% | [2]; at 11.0 µM 4% | [2]; at 33.0 µM 11% | [2]; at 100.0 µM 21% | [3]; at 1.2 µM 26% | [3]; at 3.7 µM 50% | [16]; at 1.2 µM -8% | [16]; at 3.7 µM -1% | [16]; at 11.0 µM 3% | [16]; at 33.0 µM 8% | [16]; at 100.0 µM 22% | [4]; at 1.2 µM 26% | [4]; at 3.7 µM 48% | [4]; at 11.0 µM 69% | [5]; at 1.2 µM 6% | [5]; at 3.7 µM 6% | [5]; [17] 18% | [5]; at 11.0 µM 21% | [5]; at 33.0 µM 51% | [8]; at 1.2 µM -6% | [8]; at 3.7 µM -8% | [8]; at 11.0 µM -6% | [8]; at 33.0 µM 3% | [8]; at 100.0 µM 6% | [10]; at 1.2 µM -11% | [10]; at 3.7 µM -17% | [10]; [17] -66% | [10]; at 11.0 µM -11% | [10]; at 33.0 µM -18% | [10]; [18] -11% | [10]; at 50.0 µM 12.4% | [10]; at 100.0 µM 0% | [11]; at 1.2 µM 1% | [11]; at 3.7 µM 2% | [11]; at 11.0 µM 6% | [11]; at 33.0 µM 14% | [11]; at 100.0 µM 26% | [13]; at 1.2 µM 49% | [13]; at 3.7 µM 69%

CC1(C)N=C(N)N=C(N)N1c1cccc(N)c1.[Sn]
inactive: [1]; at 1.2 µM 18% | [1]; at 3.7 µM 21% | [1]; at 11.0 µM 19% | [1]; at 33.0 µM 24% | [1]; at 100.0 µM 43% | [2]; at 1.2 µM 21% | [2]; at 3.7 µM 17% | [2]; at 11.0 µM 17% | [2]; at 33.0 µM 29% | [2]; at 100.0 µM 47% | [3]; at 1.2 µM -2% | [3]; at 3.7 µM -3% | [3]; at 11.0 µM -1% | [3]; at 33.0 µM -5% | [3]; at 100.0 µM -7% | [5]; at 1.2 µM 2% | [5]; at 3.7 µM 6% | [5]; [17] 7% | [5]; at 11.0 µM 2% | [5]; at 33.0 µM 15% | [5]; [18] 28% | [5]; at 50.0 µM -20.9% | [5]; at 100.0 µM 33% | [6]; at 1.2 µM 5% | [6]; at 3.7 µM 9% | [6]; at 11.0 µM 7% | [6]; at 33.0 µM 18% | [6]; at 100.0 µM 34% | [7]; [17] 45%
active: [7]; [18] 90%
